# Legend:
# [1] = biological target: T1, Inhibitor of nuclear factor kappa-B kinase subunit epsilon (Homo sapiens) (UniProt Q14164); settings: at 1 µM;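 further: reported values are averaged percent inhibition figures against human IKKε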
# T1 sequence (whole entry): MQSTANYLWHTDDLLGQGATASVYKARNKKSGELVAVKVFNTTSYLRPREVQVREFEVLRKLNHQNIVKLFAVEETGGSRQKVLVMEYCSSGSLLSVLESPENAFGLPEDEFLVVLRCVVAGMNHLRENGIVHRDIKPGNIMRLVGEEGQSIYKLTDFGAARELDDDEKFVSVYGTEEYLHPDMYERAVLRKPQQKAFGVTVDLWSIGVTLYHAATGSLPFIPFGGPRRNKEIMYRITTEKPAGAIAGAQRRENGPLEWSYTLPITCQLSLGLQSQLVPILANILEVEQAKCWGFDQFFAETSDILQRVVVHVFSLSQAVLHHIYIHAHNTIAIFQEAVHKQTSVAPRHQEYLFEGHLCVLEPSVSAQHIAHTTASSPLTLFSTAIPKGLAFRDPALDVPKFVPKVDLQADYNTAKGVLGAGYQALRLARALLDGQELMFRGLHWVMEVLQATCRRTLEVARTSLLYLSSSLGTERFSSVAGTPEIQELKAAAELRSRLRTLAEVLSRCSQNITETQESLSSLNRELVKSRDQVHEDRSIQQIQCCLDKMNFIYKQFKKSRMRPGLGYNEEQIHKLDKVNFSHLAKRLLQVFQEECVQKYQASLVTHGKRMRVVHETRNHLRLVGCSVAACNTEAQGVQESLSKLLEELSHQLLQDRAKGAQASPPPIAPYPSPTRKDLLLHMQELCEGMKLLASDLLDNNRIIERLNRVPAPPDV
# [2] = biological target: T2, Serine/threonine-protein kinase Nek1 (Homo sapiens) (UniProt Q96PY6); settings: at 0.1 µM
# T2 sequence (whole entry): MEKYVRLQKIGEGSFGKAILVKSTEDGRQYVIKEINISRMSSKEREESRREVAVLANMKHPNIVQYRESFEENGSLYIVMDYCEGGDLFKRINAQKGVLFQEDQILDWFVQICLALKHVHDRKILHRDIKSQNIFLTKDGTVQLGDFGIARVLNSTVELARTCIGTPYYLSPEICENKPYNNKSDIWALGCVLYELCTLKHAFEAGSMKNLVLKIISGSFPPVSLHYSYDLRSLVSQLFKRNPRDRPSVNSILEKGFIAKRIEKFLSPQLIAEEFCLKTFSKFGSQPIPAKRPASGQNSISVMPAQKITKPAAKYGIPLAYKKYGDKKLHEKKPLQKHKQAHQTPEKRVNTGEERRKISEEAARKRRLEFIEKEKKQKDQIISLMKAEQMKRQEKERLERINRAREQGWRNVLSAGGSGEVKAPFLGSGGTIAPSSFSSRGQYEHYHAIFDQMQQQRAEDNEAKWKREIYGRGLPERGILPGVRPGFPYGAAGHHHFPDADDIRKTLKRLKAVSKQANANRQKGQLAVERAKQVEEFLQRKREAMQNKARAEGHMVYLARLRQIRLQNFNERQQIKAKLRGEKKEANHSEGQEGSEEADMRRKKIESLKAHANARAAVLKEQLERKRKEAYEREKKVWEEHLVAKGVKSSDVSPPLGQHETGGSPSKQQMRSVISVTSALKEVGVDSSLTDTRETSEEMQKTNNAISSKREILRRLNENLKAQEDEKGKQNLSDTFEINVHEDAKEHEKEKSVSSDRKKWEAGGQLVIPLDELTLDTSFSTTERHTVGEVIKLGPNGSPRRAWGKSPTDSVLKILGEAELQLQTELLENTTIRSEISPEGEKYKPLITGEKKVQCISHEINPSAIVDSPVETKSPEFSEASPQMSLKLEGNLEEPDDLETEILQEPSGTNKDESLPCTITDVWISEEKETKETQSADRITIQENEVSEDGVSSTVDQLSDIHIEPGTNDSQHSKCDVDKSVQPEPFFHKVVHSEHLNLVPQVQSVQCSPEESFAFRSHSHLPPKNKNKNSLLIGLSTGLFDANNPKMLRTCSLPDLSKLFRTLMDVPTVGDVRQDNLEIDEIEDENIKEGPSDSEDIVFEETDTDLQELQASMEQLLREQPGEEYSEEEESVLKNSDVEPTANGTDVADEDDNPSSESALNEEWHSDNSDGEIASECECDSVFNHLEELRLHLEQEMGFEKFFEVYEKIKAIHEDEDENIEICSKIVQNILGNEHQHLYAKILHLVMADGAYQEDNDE
# [3] = biological target: T2, Serine/threonine-protein kinase Nek1 (Homo sapiens); settings: at 1 µM
# [4] = biological target: T3, Serine/threonine-protein kinase Nek2 (Homo sapiens) (UniProt P51955); settings: at 0.1 µM
# T3 sequence (whole entry): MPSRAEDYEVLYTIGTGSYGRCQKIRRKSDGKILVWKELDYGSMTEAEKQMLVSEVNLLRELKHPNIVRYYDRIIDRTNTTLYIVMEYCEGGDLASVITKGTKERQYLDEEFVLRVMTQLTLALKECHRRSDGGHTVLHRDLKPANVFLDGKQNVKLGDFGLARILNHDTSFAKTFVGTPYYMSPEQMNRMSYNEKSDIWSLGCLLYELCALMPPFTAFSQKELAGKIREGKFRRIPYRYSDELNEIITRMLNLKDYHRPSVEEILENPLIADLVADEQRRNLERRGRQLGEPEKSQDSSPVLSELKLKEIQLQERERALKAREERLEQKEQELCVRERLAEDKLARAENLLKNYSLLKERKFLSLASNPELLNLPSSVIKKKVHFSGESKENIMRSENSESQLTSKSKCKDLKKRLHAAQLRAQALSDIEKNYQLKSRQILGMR
# [5] = biological target: T3, Serine/threonine-protein kinase Nek2 (Homo sapiens); settings: at 1 µM
# [6] = biological target: Serine/threonine-protein kinase Nek6 (Homo sapiens) (UniProt Q9HC98); settings: at 0.1 µM
# Sequence of Serine/threonine-protein kinase Nek6 (Homo sapiens) (Q9HC98 whole entry): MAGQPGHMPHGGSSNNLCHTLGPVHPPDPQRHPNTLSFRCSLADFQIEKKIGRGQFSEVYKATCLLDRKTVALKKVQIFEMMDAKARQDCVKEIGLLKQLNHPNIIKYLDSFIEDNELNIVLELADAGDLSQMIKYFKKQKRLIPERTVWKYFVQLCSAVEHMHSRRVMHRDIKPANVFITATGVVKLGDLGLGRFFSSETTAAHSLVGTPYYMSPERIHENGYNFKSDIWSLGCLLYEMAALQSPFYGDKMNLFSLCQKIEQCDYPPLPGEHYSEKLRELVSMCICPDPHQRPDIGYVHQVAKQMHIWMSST
# [7] = biological target: Serine/threonine-protein kinase Nek6 (Homo sapiens) (UniProt Q9HC98); settings: at 1 µM
# [8] = biological target: Serine/threonine-protein kinase Nek7 (Homo sapiens) (UniProt Q8TDX7); settings: at 0.1 µM
# Sequence of Serine/threonine-protein kinase Nek7 (Homo sapiens) (Q8TDX7 whole entry, looked up): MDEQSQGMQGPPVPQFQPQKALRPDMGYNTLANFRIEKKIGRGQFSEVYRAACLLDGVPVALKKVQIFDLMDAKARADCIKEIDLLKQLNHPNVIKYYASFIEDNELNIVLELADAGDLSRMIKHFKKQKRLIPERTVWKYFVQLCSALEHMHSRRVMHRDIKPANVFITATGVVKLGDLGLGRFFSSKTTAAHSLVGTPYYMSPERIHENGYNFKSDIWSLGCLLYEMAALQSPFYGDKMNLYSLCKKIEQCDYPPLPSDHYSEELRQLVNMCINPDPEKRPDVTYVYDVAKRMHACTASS
# [9] = biological target: Serine/threonine-protein kinase Nek7 (Homo sapiens) (UniProt Q8TDX7); settings: at 1 µM
# [10] = biological target: T4, Serine/threonine-protein kinase Nek9 (Homo sapiens) (UniProt Q8TD19); settings: at 0.1 µM;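 further: reported value is the mean percent inhibition of NEK9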
# T4 sequence (whole entry): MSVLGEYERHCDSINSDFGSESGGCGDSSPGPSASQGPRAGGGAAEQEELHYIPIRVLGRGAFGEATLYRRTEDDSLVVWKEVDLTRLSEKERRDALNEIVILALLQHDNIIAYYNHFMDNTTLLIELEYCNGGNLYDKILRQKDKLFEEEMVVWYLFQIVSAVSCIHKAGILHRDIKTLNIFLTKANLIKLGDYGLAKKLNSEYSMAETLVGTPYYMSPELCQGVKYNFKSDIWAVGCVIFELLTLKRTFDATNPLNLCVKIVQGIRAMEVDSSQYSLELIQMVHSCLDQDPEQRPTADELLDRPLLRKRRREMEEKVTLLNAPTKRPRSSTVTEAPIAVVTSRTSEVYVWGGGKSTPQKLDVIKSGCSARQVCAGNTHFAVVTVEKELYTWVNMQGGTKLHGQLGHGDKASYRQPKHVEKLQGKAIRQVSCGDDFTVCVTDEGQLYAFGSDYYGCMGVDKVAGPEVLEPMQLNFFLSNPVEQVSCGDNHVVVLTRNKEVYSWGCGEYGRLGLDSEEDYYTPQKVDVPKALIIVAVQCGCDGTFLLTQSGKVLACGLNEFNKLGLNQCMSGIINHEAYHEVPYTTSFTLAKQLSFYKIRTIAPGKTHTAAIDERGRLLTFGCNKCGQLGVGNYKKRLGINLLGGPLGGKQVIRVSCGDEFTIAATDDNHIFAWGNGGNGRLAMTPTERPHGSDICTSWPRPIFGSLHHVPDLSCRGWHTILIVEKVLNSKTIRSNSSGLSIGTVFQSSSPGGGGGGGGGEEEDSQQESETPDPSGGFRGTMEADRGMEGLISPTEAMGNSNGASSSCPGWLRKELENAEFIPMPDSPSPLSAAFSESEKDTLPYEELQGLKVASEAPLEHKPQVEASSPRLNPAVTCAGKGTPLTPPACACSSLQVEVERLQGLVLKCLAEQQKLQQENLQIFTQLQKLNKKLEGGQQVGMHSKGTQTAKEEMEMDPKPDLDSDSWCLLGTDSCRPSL
SMILES,inhibition [1] [%],inhibition [2] [%],inhibition [3] [%],inhibition [4] [%],inhibition [5] [%],inhibition [6] [%],inhibition [7] [%],inhibition [8] [%],inhibition [9] [%],inhibition [10] [%]
CCn1c(-c2nonc2N)nc2c(C#CC(C)(C)O)nc(OC[C@@H](N)c3ccccc3)cc21,34.9,0.04,3.08,-1.09,1.53,-0.14,3.35,0.12,-0.33,-3.59
CCn1c(-c2nonc2N)nc2cnc(Oc3cccc(NC(=O)c4ccc(OCCN5CCOCC5)cc4)c3)cc21,27.5,1.53,3.94,3.27,2.29,2.55,4.96,6.06,3.89,7.58
COc1cccc(-n2ncc3c(N/N=C/c4cccc(F)c4)ncnc32)c1,5.09,2.19,1.87,3.27,2.63,2.56,1.3,4.53,2.91,3.6
O=C(Nc1n[nH]c2nc(-c3ccco3)c(Br)cc12)C1CC1,3.64,2.9,1.85,4.03,3.85,3.21,0.56,4.18,3.03,1.02
Cc1cccc(-c2n[nH]cc2-c2ccc3ncccc3n2)n1,2.37,2.07,2.35,1.59,1.08,1.75,3.64,2.98,1.74,1.6
CCn1c(-c2nonc2N)nc2ccncc21,0.86,1.01,0.07,2.29,1.09,2.53,-2.93,3.2,2.01,0.35
COc1cc(C=NNc2ncnc3c2cnn3-c2ccccc2)ccc1O,8.67,3.59,15.8,2.6,3.58,1.23,-0.37,3.01,5.26,3.36
COc1cc2c(cc1Nc1nc(N3CCc4ccccc43)c3cc[nH]c3n1)N(C(=O)CN(C)C)CC2,-0.46,1.31,1,2.74,3.53,0.8,-0.68,3.4,3.29,4.32
COc1ccc2cc(-c3c(-c4ccncc4)nc(-c4ccc([S+](C)[O-])cc4)n3C)ccc2c1 (stereo not given),4.64,1.1,1.54,3.66,3.14,0.57,-1.38,2.77,2.17,7.56
Cc1nnc(-c2ccc(C)c(-c3ccc(C(=O)Nc4cccc(C#N)c4)cc3)c2)o1,6.02,1.56,4.44,3.25,2.64,1.65,0.35,3.44,3.07,5.36
CCn1c(-c2nonc2N)nc2c(N3CCCC3)nccc21,-2.89,-0.04,0.27,-0.88,-0.91,0.88,-1.63,2.1,-1.35,2.28
O=C1NC(=O)C(c2cccc(Cl)c2)=C1Nc1ccc(O)c(Cl)c1,0.33,0.25,0.17,1.39,1.51,-0.33,-3.08,1.78,1.51,1.58
CCCN1CCC(Oc2cc(Nc3nc(Nc4cccc(F)c4C(N)=O)c4cc[nH]c4n3)c(OC)cc2Cl)CC1,-1.68,0.59,0.62,-0.38,1.09,0.14,-2.04,-8.48,1.7,-0.6
CCn1c(-c2nonc2N)nc2cncc(C(=O)N3CC[C@H](N)C3)c21,36.1,1.89,3.47,5.3,6.1,0.64,5.91,6.16,7.48,11.8
COc1cc2ncn(-c3cc(OCc4ccccc4C(F)(F)F)c(C(N)=O)s3)c2cc1OC,5.84,3.95,19.1,6.41,17.1,0.15,2.1,3.29,5.2,16.7
NS(=O)(=O)c1cccc(-c2ccc3c(NC(=O)C4CC4)n[nH]c3c2)c1,-3.2,-0.9,-0.76,-1.41,-0.18,-1.88,-0.37,1.22,-2.64,4.44
CS(=O)(=O)CCNCc1nc(-c2ccc3ncnc(Nc4ccc(F)c(Cl)c4)c3c2)cs1,2.88,-0.13,1.85,2.32,2.06,3.94,4.01,-1.48,1.7,0.58
